According to the supplement of paper PMC3334620:
Whole data set: some 33,000 sequences, median “E-score (-0.5 to 0.5)” near -0.011, cut for the highest 2% near 0.28. This is one part of a sample in which the highest values are shown more often than they occur.

What follows are sequences tested against T1, Gcr1 (UniProt P07261) (assay: PBM E-score (8-mer binding enrichment) (E-score (-0.5 to 0.5)); higher = stronger / more preferred TF binding). Conditions: protein concentration: 100 nM; construct: GST-full length.
T1 sequence: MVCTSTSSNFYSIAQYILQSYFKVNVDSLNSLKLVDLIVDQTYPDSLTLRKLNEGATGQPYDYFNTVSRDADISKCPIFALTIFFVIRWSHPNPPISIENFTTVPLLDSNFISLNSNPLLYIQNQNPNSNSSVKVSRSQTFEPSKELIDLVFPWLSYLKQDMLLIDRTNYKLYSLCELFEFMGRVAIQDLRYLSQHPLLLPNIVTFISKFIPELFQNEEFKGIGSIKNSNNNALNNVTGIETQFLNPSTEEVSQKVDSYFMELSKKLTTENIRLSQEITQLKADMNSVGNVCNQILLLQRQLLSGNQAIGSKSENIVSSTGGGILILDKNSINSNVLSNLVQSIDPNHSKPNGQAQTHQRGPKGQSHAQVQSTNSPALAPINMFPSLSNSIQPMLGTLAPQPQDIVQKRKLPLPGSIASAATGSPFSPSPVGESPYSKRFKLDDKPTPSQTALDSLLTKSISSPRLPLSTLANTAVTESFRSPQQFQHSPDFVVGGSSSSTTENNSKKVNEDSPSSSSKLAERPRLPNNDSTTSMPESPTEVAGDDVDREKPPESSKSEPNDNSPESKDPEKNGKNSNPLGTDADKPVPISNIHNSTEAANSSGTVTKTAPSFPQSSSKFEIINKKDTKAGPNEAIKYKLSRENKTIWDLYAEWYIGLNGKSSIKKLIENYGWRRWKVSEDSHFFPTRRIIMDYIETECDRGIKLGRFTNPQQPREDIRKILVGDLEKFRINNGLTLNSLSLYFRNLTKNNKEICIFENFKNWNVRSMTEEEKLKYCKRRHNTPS
Outline: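 Yeast transcription factors carrying a GST tag, as full-length proteins or DNA-binding domains, were produced by PURExpress in vitro transcription/translation. About 100-200 nM protein was applied to universal all-10-mer Agilent arrays, double-stranded by primer extension on fresh or once-stripped slides. Bound protein was detected with fluorescent anti-GST, and scans were normalised with masliner. The Universal PBM Analysis Suite gave each ungapped eight-base word, pooled with its reverse complement, an E-score, a modified Wilcoxon-Mann-Whitney statistic.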

In order of falling “PBM E-score” value:
1. GGCAGCCA  0.422
2. GGGTTCCA  0.419
3. TCCACTAA  0.418
4. CTGGAATC  0.407
5. AGGCAGCC  0.382
6. CGGCAGCC  0.382
7. AACTTCCT  0.376
8. GGCAACCA  0.374
9. GAATTCCA  0.369
10. AGCAGCCT  0.369
11. GCCACTAA  0.366
12. CGCAGCCA  0.365
13. GGACGCTA  0.363
14. ACCACTAT  0.356
15. AGCAGCCA  0.35
16. AGCAACCA  0.349
17. AACTTCCA  0.349
18. GGCGTCTA  0.342
19. AGGTTCCA  0.327
20. CGCAGCCC  0.324
21. GGCAGCCC  0.324
22. GACTTCCA  0.319
23. AGCAACCT  0.316
24. CACTTCCA  0.312
25. AGCAGCTG  0.311
26. AGCGTCTA  0.307
27. GCCACTAC  0.305
28. CGCGTCTC  0.301
29. AGACGCTA  0.293
30. ATGGAATC  0.29
31. ACCACTAA  0.285
32. AGCAGCCG  0.285
33. AGCAGCTA  0.273
34. AACTTCCG  0.267
35. ACCACTAG  0.267
36. TGCAACCA  0.261
37. CTGGAATA  0.259
38. AGACGCTG  0.254
39. CCCACTAA  0.241
40. GCGTCTTA  0.239
41. GCCACTGA  0.237
42. AGCCCGCA  0.225
43. AGCGTCTC  0.22
44. CGCAGCGA  0.22
45. CCGGAATC  0.219
46. AGGTTCCG  0.205
47. AGCAGCCC  0.2
48. CGGTTCCA  0.189
49. TCCACTCA  0.189
50. CCCACTAC  0.187
51. AGACGCTC  0.185
52. GCCACTTA  0.184
53. ACATTACA  0.178
54. GGCAACCC  0.176
55. AGCGTCTG  0.175
56. AACTTCGT  0.173
57. AGCAGCTC  0.16
58. CGCAGCGC  0.15
59. GTCCAAGA  0.149
60. CGCAACCA  0.147
61. ATGAAGCC  0.145
62. ACAGGAAC  0.144
63. CACCTTAG  0.141
64. CGCGTCTA  0.137
65. AAATCCAT  0.129
66. ACCACTAC  0.129
67. GACTTCCC  0.127
68. ACAGGAAA  0.125
69. GAGTTCCA  0.123
70. TACTTCCA  0.121
71. GGTTTCCA  0.119
72. ACTAACCA  0.117
73. GAATTCCC  0.116
74. TGGATAAA  0.11
75. ATTGCTAC  0.11
76. CTAAACGC  0.0998
77. ATGGAATA  0.0994
78. AGCAGCAA  0.0994
79. CGCAGCCG  0.0939
80. TGATATCA  0.0841
81. CAATTCCA  0.0815
82. AGGCAGCA  0.0795
83. AATACCGA  0.0609
84. CACTTCCC  0.0585
85. AGCAACCG  0.0554
86. GCCTGTGA  0.0496
87. ACTGAAAC  0.0485
88. CGACGCTA  0.0406
89. GTCATTAA  0.0346
90. AAACCCGG  0.0332
91. GGGTTAAC  0.0316
92. ACCAACCA  0.0293
93. CACTTCCG  0.0282
94. ATCCCCGA  0.0266
95. AGCGTCAA  0.0252
96. CAGCCATA  0.022
97. AGGCAGCG  0.0171
98. TGCAGCCA  0.00515
99. CACTAACG  0.00491
100. AGATCTGG  0.00449
101. GTCAGGAC  0.00402
102. CAACCCAG  0.00319
103. AGCAACCC  0.00142
104. CGCAGGCG  0.00025
105. ACCAGCCT  0.0001
106. CCGATTCA  -0.00017
107. ATGGAATG  -0.00503
108. AGCAGCAT  -0.00516
109. AACTTCCC  -0.0101
110. CGGCAGCA  -0.0108
111. AGTCTACG  -0.0187
112. AGCAGCAG  -0.0192
113. AGCACTAA  -0.0258
114. ACTGCTAA  -0.0287
115. GGCGTCAA  -0.0289
116. CCGACCCA  -0.0324
117. CAGCTGTC  -0.0336
118. AGTAGCAT  -0.0355
119. GCCACTCC  -0.045
120. GGCCCGCA  -0.0485
121. GCCAGCCA  -0.0514
122. GCCAGCCC  -0.0556
123. GACTTCAA  -0.0566
124. GGCAGCAC  -0.0566
125. ACGCGCAT  -0.0657
126. ACGAGCAC  -0.0665
127. ACCACTCA  -0.067
128. CTGCCGAA  -0.0682
129. ATCTATGA  -0.0683
130. CCCGTCTC  -0.0723
131. GCCCTGGA  -0.0767
132. CCATTCCC  -0.0773
133. ACAAAGAG  -0.078
134. GCACGCTA  -0.0819
135. CGAGCCTC  -0.0914
136. CCTACTAC  -0.0926
137. GAACAACC  -0.0951
138. AGTCCGTG  -0.0968
139. ACGGCTCG  -0.105
140. CGCGAGTC  -0.109
141. AATGCTCT  -0.112
142. AGGCACTA  -0.113
143. CAGCTCGC  -0.117
144. CACTCCCG  -0.134
145. CCCGCGAC  -0.167
146. ATCGAGCG  -0.167
147. AGGGAAAT  -0.173
148. CGTAAGAG  -0.199
149. GGATATCC  -0.206
150. ACGTTCAC  -0.22
151. CACAGCCC  -0.232
152. AGGCCAGG  -0.25
153. CGGCCCTA  -0.253
154. CGGCAGAC  -0.254
155. ATCAGCCG  -0.264
156. AACGCTCC  -0.276
157. CGACCGTC  -0.41
